Data taken from PubChem BioAssay (NCATS).
Inconclusive results are not listed. Values without a mark were called inactive. The source made the active and inactive calls. The call rests on the fitted dose curve; in most records, active means well fitted curve in the direction sought with a large enough effect; inconclusive means small, poorly fitted or top-dose-only effect, or another doubt; inactive means no such curve, though single readings can be large; an effect the other way counts as inactive or inconclusive.

Target: Voltage-gated inwardly rectifying potassium channel KCNH2 (Homo sapiens) (UniProt Q12809)
Sequence (Q12809 whole entry, looked up): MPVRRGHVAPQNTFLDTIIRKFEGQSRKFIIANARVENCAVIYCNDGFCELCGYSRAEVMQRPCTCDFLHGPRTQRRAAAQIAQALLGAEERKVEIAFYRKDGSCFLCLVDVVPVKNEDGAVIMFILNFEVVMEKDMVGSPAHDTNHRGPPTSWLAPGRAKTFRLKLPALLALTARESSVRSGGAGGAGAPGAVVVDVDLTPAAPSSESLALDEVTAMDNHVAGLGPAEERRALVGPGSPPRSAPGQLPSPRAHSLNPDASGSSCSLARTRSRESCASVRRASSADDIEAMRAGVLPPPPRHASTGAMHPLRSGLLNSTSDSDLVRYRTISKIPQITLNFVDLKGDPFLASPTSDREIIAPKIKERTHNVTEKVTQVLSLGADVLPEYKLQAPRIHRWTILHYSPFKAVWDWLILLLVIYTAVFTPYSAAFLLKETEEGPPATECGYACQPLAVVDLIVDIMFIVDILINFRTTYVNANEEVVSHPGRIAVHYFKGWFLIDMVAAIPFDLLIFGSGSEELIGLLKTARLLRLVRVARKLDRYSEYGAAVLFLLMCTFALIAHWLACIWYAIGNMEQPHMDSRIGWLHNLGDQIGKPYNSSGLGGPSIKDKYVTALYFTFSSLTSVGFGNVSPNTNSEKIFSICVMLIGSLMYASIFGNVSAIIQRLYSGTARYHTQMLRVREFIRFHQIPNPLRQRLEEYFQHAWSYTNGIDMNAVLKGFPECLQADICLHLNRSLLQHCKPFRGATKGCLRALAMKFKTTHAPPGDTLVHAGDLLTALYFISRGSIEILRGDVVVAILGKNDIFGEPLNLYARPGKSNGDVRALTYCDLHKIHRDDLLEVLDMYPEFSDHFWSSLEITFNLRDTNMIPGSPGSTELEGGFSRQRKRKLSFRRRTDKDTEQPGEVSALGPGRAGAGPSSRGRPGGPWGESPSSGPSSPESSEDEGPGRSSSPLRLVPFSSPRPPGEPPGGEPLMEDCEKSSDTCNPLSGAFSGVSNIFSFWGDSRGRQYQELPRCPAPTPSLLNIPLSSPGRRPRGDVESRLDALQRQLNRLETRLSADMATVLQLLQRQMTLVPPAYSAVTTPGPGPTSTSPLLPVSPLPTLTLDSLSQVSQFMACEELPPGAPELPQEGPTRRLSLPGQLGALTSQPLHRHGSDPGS
Assay: qHTS Assay for Small Molecule Inhibitors of the Human hERG Channel Activity (AID 588834);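 further: top concentration of the series differs between compounds; on the % scale 0 is the no-effect control and ±100 the full control effect; lower thallium flux fluorescence means stronger hERG block; nearly all actives have a fitted effect of over 50% in size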
Conditions: U2OS BacMam hERG, FluxOR thallium flux fluorescence; series mostly up to 46.1 µM; activity change, negative = inhibition: at the top concentration
Procedure, shortened: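 Concentration-response qHTS measuring drop in thallium-sensitive dye signal. U2OS cells carrying BacMam hERG; compound exposure ~10 min, then stimulation buffer and 2 min read at 1 sec intervals.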

For `IC(I)I`, which Potency is on record?
Its Potency is “inactive”.

Which “activity change, negative = inhibition” value does the source give for `O=C(O)c1cc(=O)c2c3nc4ccccc4oc-3cc(=O)c2[nH]1` here?
Its value is 12.3%.

Which “activity change, negative = inhibition” value does the source give for `CC(Cc1ccc(O)c(O)c1)C(C)Cc1ccc(O)c(O)c1` (stereo not drawn) here?
The value was 4.16%.

For `O=S(=O)(O)c1ccc2c(N=Nc3ccc(S(=O)(=O)O)c4ccccc34)c(O)c(S(=O)(=O)O)cc2c1`, which “activity change, negative = inhibition” value is on record?
Its value is 28.4%.

With `CC1(C)C(C=C(Cl)Cl)C1C(=O)OCc1cccc(Oc2ccccc2)c1` (stereo not drawn) as the molecule, how does the “activity change, negative = inhibition” value read?
The value was -23.1%.

With `Nc1ncnc2c1ncn2[C@@H]1O[C@H](COP(=O)(O)OP(=O)(O)OP(=O)(O)O)[C@@H](O)[C@H]1O` as the molecule, how does the “activity change, negative = inhibition” value read?
Its value is -2%.

Which “activity change, negative = inhibition” value does the source give for `C=C1C(=CC=C2CCC[C@@]3(C)[C@@H]2CC[C@H]3[C@H](C)CCCC(C)C)C[C@@H](O)C[C@@H]1O` here?
Its value is -3.34%.

Target: Luciferin 4-monooxygenase (Photinus pyralis) (UniProt P08659)
Sequence (P08659 whole entry, looked up): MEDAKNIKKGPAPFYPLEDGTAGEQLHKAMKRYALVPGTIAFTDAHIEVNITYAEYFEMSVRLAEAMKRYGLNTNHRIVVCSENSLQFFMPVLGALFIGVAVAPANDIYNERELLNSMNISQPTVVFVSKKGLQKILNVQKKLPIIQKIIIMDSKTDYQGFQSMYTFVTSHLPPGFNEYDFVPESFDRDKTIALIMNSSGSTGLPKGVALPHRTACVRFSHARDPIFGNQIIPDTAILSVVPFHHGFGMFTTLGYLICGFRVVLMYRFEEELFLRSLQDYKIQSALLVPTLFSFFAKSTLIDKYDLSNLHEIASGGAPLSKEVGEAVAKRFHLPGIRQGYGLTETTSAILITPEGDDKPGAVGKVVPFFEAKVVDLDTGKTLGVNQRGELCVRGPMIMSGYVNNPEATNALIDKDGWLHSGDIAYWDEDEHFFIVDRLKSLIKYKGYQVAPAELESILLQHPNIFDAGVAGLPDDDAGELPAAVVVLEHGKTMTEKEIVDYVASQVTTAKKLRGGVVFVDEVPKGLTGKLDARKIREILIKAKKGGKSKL
Assay: Biochemical firefly luciferase enzyme assay for NPC (AID 624030); further: nearly all actives have a fitted effect of over 70% in size; further: potency means the concentration at half of the fitted maximal effect;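 on activity change, negative = inhibition: purified P. pyralis luciferase at 10 nM with luciferin and ATP substrate; 0% = DMSO and -100% = full luciferase inhibition by PTC124 control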
Conditions: purified P. pyralis luciferase, luminescence, 5 min; series mostly up to 58.6 µM; activity change, negative = inhibition: at the top concentration
Procedure, shortened: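 Purified P. pyralis luciferase at 10 nM in 50 mM Tris Acetate (final), luminescence read within 5 minutes of enzyme addition to compounds. Activity normalised to PTC124 versus DMSO; concentration-response curves classed by r2, magnitude and activity.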

Which “activity change, negative = inhibition” value does the source give for `CCCCC(C)(O)C/C=C/[C@H]1[C@H](O)CC(=O)[C@@H]1CCCCCCC(=O)OC` (stereo partly drawn) here?
The value was -3.27%.

Which “activity change, negative = inhibition” value does the source give for `CCC(=O)NCCC1CCc2ccc3c(c21)CCO3` (stereo not drawn) here?
Its value is -3.78%.

Which “activity change, negative = inhibition” value does the source give for `CC1(C)S[C@@H]2[C@H](NC(=O)[C@@H](NC(=O)N3CCNC3=O)c3ccccc3)C(=O)N2[C@H]1C(=O)O` here?
The value was -1.43% [at 24.9 µM].

With `OC[C@H]1O[C@@H](n2cnc3c2NC=NC[C@H]3O)C[C@@H]1O` as the molecule, how does the “activity change, negative = inhibition” value read?
The value was -4.61%.

For `O=C(COc1ccc(Cl)cc1)OCCNC12CC3CC(CC(C3)C1)C2`, which “activity change, negative = inhibition” value is on record?
Its value is 0.513%.

For `CC1=C(/C=C/C(C)=C/C=C/C(C)=C/C=C/C=C(C)/C=C/C=C(C)/C=C/C2=C(C)CCCC2(C)C)C(C)(C)CCC1`, which “activity change, negative = inhibition” value is on record?
Its value is -0.306%.

Which Potency does the source give for `O=C(Nc1ccc(Br)cc1)c1cc(Br)c(Br)s1` here?
The Potency was 16.1 µM (active).

For `CCCC(=O)O[C@]1(C(=O)CCl)[C@H](C)C[C@@H]2[C@H]3CCC4=CC(=O)C=C[C@]4(C)[C@@]3(F)C(=O)C[C@@]21C`, which “activity change, negative = inhibition” value is on record?
The value was 1.08%.

With `CN(C)CCCN1c2ccccc2C(C)(C)c2ccccc21` as the molecule, how does the “activity change, negative = inhibition” value read?
The value was 4.93%.

With `O=C(O)CN(CCN(CC(=O)O)CC(=O)O)CC(=O)O` as the molecule, how does the “activity change, negative = inhibition” value read?
Its value is 2.42%.

For `COCC(=O)Nc1cc(Sc2ccccc2)ccc1N=C(NC(=O)OC)NC(=O)OC`, which “activity change, negative = inhibition” value is on record?
Its value is -11%.

For `Oc1cc(O)c2c(c1)OC(c1ccc(O)c(O)c1)C(O)C2` (stereo not drawn), which “activity change, negative = inhibition” value is on record?
The value was -20.8%.

With `C#C[C@]1(O)CC[C@H]2[C@@H]3CCC4=CCCC[C@@H]4[C@H]3C(=C)C[C@@]21CC` as the molecule, how does the “activity change, negative = inhibition” value read?
The value was 0.0852%.

For `Cc1ccccc1OCC(O)CNCCOc1ccc(C(N)=O)cc1` (stereo not drawn), which “activity change, negative = inhibition” value is on record?
The value was -0.074%.

Which “activity change, negative = inhibition” value does the source give for `Cc1c(C)c2c(c(C)c1O)CC[C@@](C)(CCC[C@H](C)CCC[C@H](C)CCCC(C)C)O2` here?
Its value is 0.0997%.

With `CCCCCCCCCCCCCC[n+]1ccc(C)cc1` as the molecule, how does the “activity change, negative = inhibition” value read?
Its value is 13.8%.

Which “activity change, negative = inhibition” value does the source give for `CCN(CC)Cc1cc(Nc2ccnc3cc(Cl)ccc23)ccc1O` here?
The value was 8.99% [at 24.9 µM].

Which “activity change, negative = inhibition” value does the source give for `CN1C(=O)CN2CCc3ccccc3C2c2cc(Cl)ccc21` (stereo not drawn) here?
Its value is -6.51%.

With `CCCCCCCCCCCCCCCCCCOP(=O)([O-])OC1CC[N+](C)(C)CC1` as the molecule, how does the “activity change, negative = inhibition” value read?
The value was -1.85% [at 24.9 µM].

Which “activity change, negative = inhibition” value does the source give for `CC1=C(/C=C/C(C)=C/C=C/C(C)=C/CO)C(C)(C)CCC1` here?
The value was 0.835%.

Tested on: not listed separately
Assay: S16 Schwann cell viability assay (CellTiter-Glo assay) (AID 624031); further: nearly all actives have a fitted effect of over 70% in size; further: potency means the concentration at half of the fitted maximal effect;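 on activity change, negative = cytotoxicity: native untransfected S16 rat Schwann cells; cellular ATP luminescence as a viability measure; plate controls were DMSO-treated cells for no effect and cell-free wells for full effect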
Conditions: S16 rat Schwann cells viability, 24 h; series mostly up to 57.5 µM; activity change, negative = cytotoxicity: at the top concentration
Procedure, shortened: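 Following overnight culture in 10% FBS DMEM, parental S16 rat Schwann cells are dosed for 24 h at 37 °C. Viability is read as CellTiter-Glo luminescence and expressed as % activity relative to DMSO (0%) and no-cell wells.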

For `IC(I)I`, which “activity change, negative = cytotoxicity” value is on record?
Its value is 2.79%.

Which “activity change, negative = cytotoxicity” value does the source give for `CCCCC(C)(O)C/C=C/[C@H]1[C@H](O)CC(=O)[C@@H]1CCCCCCC(=O)OC` (stereo partly drawn) here?
The value was -6.89%.

Which “activity change, negative = cytotoxicity” value does the source give for `CCC(=O)NCCC1CCc2ccc3c(c21)CCO3` (stereo not drawn) here?
The value was -5.67%.

For `O=C(O)c1cc(=O)c2c3nc4ccccc4oc-3cc(=O)c2[nH]1`, which Potency is on record?
Its Potency is 36.1 µM (active).

Which “activity change, negative = cytotoxicity” value does the source give for `CC1(C)S[C@@H]2[C@H](NC(=O)[C@@H](NC(=O)N3CCNC3=O)c3ccccc3)C(=O)N2[C@H]1C(=O)O` here?
Its value is -18.9% [at 25.7 µM].

For `CCCCC(CC)COC(=O)CC(C(=O)OCC(CC)CCCC)S(=O)(=O)O` (stereo not drawn), which “activity change, negative = cytotoxicity” value is on record?
Its value is 0%.

Which “activity change, negative = cytotoxicity” value does the source give for `CC(Cc1ccc(O)c(O)c1)C(C)Cc1ccc(O)c(O)c1` (stereo not drawn) here?
Its value is -6.47%.

Which “activity change, negative = cytotoxicity” value does the source give for `CC1(C)C(C=C(Cl)Cl)C1C(=O)OCc1cccc(Oc2ccccc2)c1` (stereo not drawn) here?
Its value is 11%.

With `O=C(COc1ccc(Cl)cc1)OCCNC12CC3CC(CC(C3)C1)C2` as the molecule, how does the “activity change, negative = cytotoxicity” value read?
Its value is 1.16%.

Which “activity change, negative = cytotoxicity” value does the source give for `CC1=C(/C=C/C(C)=C/C=C/C(C)=C/C=C/C=C(C)/C=C/C=C(C)/C=C/C2=C(C)CCCC2(C)C)C(C)(C)CCC1` here?
The value was 15.3%.

Which “activity change, negative = cytotoxicity” value does the source give for `Nc1ncnc2c1ncn2[C@@H]1O[C@H](COP(=O)(O)OP(=O)(O)OP(=O)(O)O)[C@@H](O)[C@H]1O` here?
The value was -2.66%.

Which “activity change, negative = cytotoxicity” value does the source give for `CCCC(=O)O[C@]1(C(=O)CCl)[C@H](C)C[C@@H]2[C@H]3CCC4=CC(=O)C=C[C@]4(C)[C@@]3(F)C(=O)C[C@@]21C` here?
The value was -2.6%.

With `CN(C)CCCN1c2ccccc2C(C)(C)c2ccccc21` as the molecule, how does the Potency read?
The Potency was 28.7 µM (active).

For `O=C(O)CN(CCN(CC(=O)O)CC(=O)O)CC(=O)O`, which “activity change, negative = cytotoxicity” value is on record?
Its value is 19.7%.

With `Oc1cc(O)c2c(c1)OC(c1ccc(O)c(O)c1)C(O)C2` (stereo not drawn) as the molecule, how does the “activity change, negative = cytotoxicity” value read?
The value was -5.12%.

For `COC(C(=O)C(O)C(C)O)C1Cc2cc3cc(OC4CC(OC5CC(O)C(O)C(C)O5)C(O)C(C)O4)c(C)c(O)c3c(O)c2C(=O)C1OC1CC(OC2CC(OC3CC(C)(O)C(O)C(C)O3)C(O)C(C)O2)C(O)C(C)O1` (stereo not drawn), which “activity change, negative = cytotoxicity” value is on record?
The value was -14.3%.

For `Clc1cc(Cl)c(OCC#CI)cc1Cl`, which Potency is on record?
Its Potency is 25.6 µM (active).

Which “activity change, negative = cytotoxicity” value does the source give for `Cc1c(C)c2c(c(C)c1O)CC[C@@](C)(CCC[C@H](C)CCC[C@H](C)CCCC(C)C)O2` here?
Its value is -24.7%.

For `CCN(CC)Cc1cc(Nc2ccnc3cc(Cl)ccc23)ccc1O`, which “activity change, negative = cytotoxicity” value is on record?
Its value is -19.1% [at 25.7 µM].

For `CN1C(=O)CN2CCc3ccccc3C2c2cc(Cl)ccc21` (stereo not drawn), which “activity change, negative = cytotoxicity” value is on record?
Its value is -16.8%.

With `CC1=C(/C=C/C(C)=C/C=C/C(C)=C/CO)C(C)(C)CCC1` as the molecule, how does the “activity change, negative = cytotoxicity” value read?
Its value is -5.86%.
